# Measured values: PubChem BioAssay AID488969 (Vanderbilt High Throughput Screening Facility, 2010)
# The full ranking holds about 110,000 compounds; the median of “z-score” is about -0.1, and the highest 2% start at about 2. The sample as a whole holds a higher share of the highest values than the screen did. Calls of active or inactive are those of the source.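 How the source made its calls: active means z-score in the third read window above 3 or below -3; inactive means the rest.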
# Biological target: Metabotropic glutamate receptor 8 (Rattus norvegicus) (UniProt P70579)
# Experiment: mGluR8 Gi/Go-coupled signaling modulation – cell-based, rat, thallium flux, HTS, primary screen (AID 488969)
# Conditions: HEK293 rat mGluR8, GIRK (G protein-gated inwardly rectifying potassium channel) thallium flux, FluoZin2; at 10 µM; stronger effect = higher value; submaximal glutamate (EC20) added with thallium
# Metabotropic glutamate receptor 8 (Rattus norvegicus), sequence (P70579 whole entry, looked up): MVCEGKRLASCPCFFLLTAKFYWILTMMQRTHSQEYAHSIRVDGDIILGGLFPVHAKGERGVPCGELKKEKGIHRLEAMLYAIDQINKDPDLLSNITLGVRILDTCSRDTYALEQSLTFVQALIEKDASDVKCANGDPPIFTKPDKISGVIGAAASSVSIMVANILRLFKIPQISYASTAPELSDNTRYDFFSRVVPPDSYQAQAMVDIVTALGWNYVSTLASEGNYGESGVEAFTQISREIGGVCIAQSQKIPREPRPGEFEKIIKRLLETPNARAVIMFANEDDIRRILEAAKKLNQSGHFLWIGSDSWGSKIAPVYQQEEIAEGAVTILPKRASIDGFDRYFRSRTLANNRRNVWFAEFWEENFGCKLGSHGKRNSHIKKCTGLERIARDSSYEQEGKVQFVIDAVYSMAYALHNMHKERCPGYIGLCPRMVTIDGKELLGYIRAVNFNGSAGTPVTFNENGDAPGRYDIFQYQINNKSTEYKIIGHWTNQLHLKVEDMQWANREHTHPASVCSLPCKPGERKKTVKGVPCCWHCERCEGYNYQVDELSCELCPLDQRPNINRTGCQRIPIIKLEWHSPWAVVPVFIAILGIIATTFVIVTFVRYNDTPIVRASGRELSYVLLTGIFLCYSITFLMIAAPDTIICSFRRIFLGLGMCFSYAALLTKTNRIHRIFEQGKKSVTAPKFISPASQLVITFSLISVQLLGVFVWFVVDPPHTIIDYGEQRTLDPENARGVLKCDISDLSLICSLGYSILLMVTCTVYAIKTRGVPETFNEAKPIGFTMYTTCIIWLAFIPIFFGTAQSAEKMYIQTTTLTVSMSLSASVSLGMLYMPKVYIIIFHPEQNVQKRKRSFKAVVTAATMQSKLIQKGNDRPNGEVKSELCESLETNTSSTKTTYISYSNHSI
row,Compound,z-score
1,NC(Cc1ccc2nsnc2c1)C(=O)O (configuration not stated),0.179
2,CCOc1ccc(/C=C2\SC(=O)N(CCNC(=O)C3COc4ccccc4O3)C2=O)cc1OC (configuration not stated),-0.337
3,CCOc1ccc2nc(/N=C/c3c(C)[nH]n(-c4ccccc4)c3=O)sc2c1,13.8 (active)
4,O=C(Nc1ccccc1N1CCCCC1)c1cccs1,0.223
5,O=C(CCS(=O)(=O)c1cccc2nsnc12)NCc1ccccc1Cl,0.429
6,CCn1c(=N)n(CC(=O)c2ccco2)c2ccccc21,0.33
7,COc1cc(C)nc(OCCNS(=O)(=O)c2cc(C)ccc2C)n1,0.217
8,O=C(CNS(=O)(=O)c1ccccc1)N1CCN(c2ccccc2)CC1,-0.0656
9,O=C(O)c1ccc(F)c(S(=O)(=O)Nc2ccccc2Cl)c1,-0.11
10,C/C(=N\NC(=S)NC(C)C)c1ccc(Cl)s1,5.46 (active)
11,COc1cc(C(=O)OCCN2CCCCC2)ccc1O,0.0129
12,CCc1ccc2c(c1)c1nnc(NN)nc1n2CC,-0.278
13,Cc1nc(SC2CCOC2=O)c2c(C)c(C)sc2n1 (configuration not stated),4.12 (active)
14,Cc1[nH]n2c(=O)cc(C(C)(C)C)nc2c1-c1ccccc1,4.43 (active)
15,O=C1CC(c2ccco2)Sc2nc3ccccc3n21 (configuration not stated),3.22 (active)
16,COC(=O)c1ccc(COC(=O)c2ccc(SC)cc2OC)cc1,-0.178
17,COc1ccc(OC)c(NC(=O)CSc2nnc(Cn3nnc4ccccc43)n2C)c1,-0.116
18,CCSc1nnc(NC(=O)NC(CC)(C(F)(F)F)C(F)(F)F)s1,3.86 (active)
19,O=C(CSc1nc(-c2ccccc2)cc(=O)[nH]1)N1CCc2ccccc21,9.86 (active)
20,CCCCC(=O)Nc1nc2ccc3nc(C)sc3c2s1,-0.125
21,Oc1ccccc1C1=Nc2ccccc2N=C(c2cccs2)C1,0.0299
22,COC(=O)c1cc2oc(C)cc2n1CC(=O)Nc1cc(C)cc(C)c1,-0.162

row,Compound,z-score
1,CC(O)c1nc2ccccc2n1C1CCCCC1 (configuration not stated),6.36 (active)
2,CCOC(=O)c1[nH]cnc1C(=O)Nc1ccncc1,0.161
3,O=C(O)CC(=O)Nc1cc(Cl)ccc1O,0.845
4,CCCCN(CCCC)CC(O)CN(c1cc([N+](=O)[O-])ccc1OC)S(=O)(=O)c1ccccc1 (configuration not stated),0.91
5,CS(=O)(=O)N1N=C(c2ccc3nccnc3c2)CC1c1ccccc1 (configuration not stated),-0.111
6,Cn1c(O)c(N=NC(=O)CNC(=O)c2ccco2)c2ccccc21,-0.2
7,COc1ccc(-n2c(SCC(=O)Nc3ccc(C(=O)O)cc3)nnc2-c2cccs2)cc1,0.0972
8,CC1CCCCC1NC(=O)COn1nnc2ccc(Cl)cc21 (configuration not stated),-0.171
9,COc1ccc(CCN2C(=O)CCC2(C)C(=O)NCc2cccnc2)cc1OC (configuration not stated),-0.282
10,O=C1CC(=C2c3ccccc3-c3ccccc32)C(=O)N1CCN1CCN(c2cccc(Cl)c2)CC1,-0.0614
11,Cc1nc(SCC(=O)N2CC(=O)Nc3ccccc32)c2c(C)c(C)sc2n1,-0.286
12,CC(C)c1ccc(-c2noc(C3CCCN(C(=O)c4ccc(F)cc4F)C3)n2)cc1 (configuration not stated),-0.983
13,CCc1cc(C(=O)NNC(=S)NCc2ccccc2)cs1,0.0336
14,CCN1CCN(c2ccc(NC(=O)CCc3c(C)nc4c(-c5ccccc5)c(C)nn4c3C)cc2)CC1,3.06 (active)
15,Cn1nnnc1SCC(=O)Nc1nc(-c2ccccc2)c(-c2ccccc2)o1,-0.0372
16,COC(=O)C1=C(C)N(CCc2ccc(OC)cc2)C(=O)C1,2.28
17,Cc1onc(-c2ccccc2Cl)c1C(=O)NC(=S)NCCc1ccccc1,2.63
18,O=C(CSc1ccc2ccccc2c1Br)Nc1cccc(S(=O)(=O)NC2=NCCCCC2)c1,14.5 (active)
19,Cc1cccc(N2CSC3=C(C#N)C(c4ccc(C)o4)CC(=O)N3C2)c1 (configuration not stated),-0.375
20,O=C(CN(Cc1ccco1)C(=O)c1ccc(Cl)cc1)Nc1ccc(Cl)c(Cl)c1,-0.0983
21,OC(CNCc1ccco1)Cn1c2ccc(Br)cc2c2cc(Br)ccc21 (configuration not stated),0.138
22,Cc1cccc(NC(=S)N/N=C2/CCCCc3ccccc32)c1,0.797

row,Compound,z-score
1,COc1ccc(C(=O)NC(=S)N(Cc2ccccc2)Cc2ccccc2)cc1,16.8 (active)
2,COC(=O)c1ccc(CSc2nnc(NC(=O)C3CC(=O)N(c4ccc5c(c4)OCCO5)C3)s2)cc1 (configuration not stated),0.162
3,N#C/C(=C/c1ccc(N2CCCC2)c([N+](=O)[O-])c1)c1nc2ccccc2[nH]1,0.0678
4,COCCN(C(=O)Nc1ccccc1)c1ccccc1,-0.157
5,CCCCn1nnnc1SCC(=O)c1cc(Cl)ccc1OC,-1.36
6,Cc1ccccc1OCC(=O)NC(=S)Nc1ccc(N2CCOCC2)c(Cl)c1,0.328
7,CCOc1ccc(Nc2oc(-c3ccccc3Cl)nc2C#N)cc1,-0.217
8,O=C(NCC(c1cccs1)N1CCOCC1)c1ccccc1NS(=O)(=O)c1ccc(Cl)c([N+](=O)[O-])c1 (configuration not stated),-0.572
9,CCCCP(=O)(CCCC)CCP(=O)(c1ccccc1)c1ccccc1,-0.667
10,C=CCc1cccc2cc(C(=O)N(C)C)c(=O)oc12,0.176
11,CCN1CCN(C(=O)Nc2cccc3ccccc23)CC1,-0.222
12,CCNC(=S)NNC(=O)c1cccn(Cc2ccc(Cl)cc2Cl)c1=O,-0.0504
13,O=P(OC1CCCCC1)(OC1CCCCC1)C(O)c1ccccc1 (configuration not stated),-0.904
14,O=C(Nc1ccc(SC(F)F)cc1)C12CCC(CC1)C2,3.38 (active)
15,COc1cc(NC(=S)Nc2cccc(Cl)c2Cl)c(OC)cc1Cl,0.605
16,Cc1cccc(NC(=S)NNC(=O)c2ccco2)c1,0.0496
17,CC(=O)N1N=C(c2ccc(C)cc2)OC1c1ccc(C(C)C)cc1 (configuration not stated),-0.402
18,CC1(C)Oc2nc3ccccc3n2/C1=C\C#N,-0.233
19,CCc1nnc(NC(=O)C2CC(=O)N(c3ccc4c(c3)OCCO4)C2)s1 (configuration not stated),-0.124
20,O=C(Nc1ccc2nc3n(c(=O)c2c1)CCCC3)c1ccccc1[N+](=O)[O-],-0.424
21,Cc1nc2cc(-c3ccc(Cl)cc3)nn2c(C)c1CCC(=O)NCc1ccco1,-0.0434
22,COc1cccc(C2CC(c3ccc(F)cc3)Nc3nc(N)nn32)c1 (configuration not stated),0.0383

row,Compound,z-score
1,Cc1cc(/C=c2/sc3nc4ccccc4n3c2=O)c(C)n1-c1ccccn1,6.08 (active)
2,CC1(C)NC(=O)N(CC(O)COc2ccc(-c3ccccc3)cc2)C1=O (configuration not stated),-0.0166
3,O=C(O)C1C2C=CC(C2)C1C(=O)NCCc1ccccc1 (configuration not stated),-0.122
4,O=C(NC(=S)Nc1ccc(S(=O)(=O)N2CCCC2)cc1)c1cccs1,1.1
5,CC(=O)C1CCN(Cc2ccccc2)CC1,-0.262
6,Cn1c(=O)oc2cc(S(=O)(=O)NC3CCN(Cc4ccccc4)CC3)ccc21,-0.316
7,COc1cc(CNCc2ccccn2)ccc1OCc1ccc(Cl)cc1,0.427
8,O=C(/C=C(\O)c1ccc(Cl)cc1)C(=O)NNC(=O)C(O)(c1ccccc1)c1ccccc1,-0.125
9,COC(=O)c1sccc1NC(=O)CSc1cccc(Cl)c1Cl,-0.0544
10,O=C1NC(=S)SC1=C1CCCCCC1,17.1 (active)
11,O=C(NCCN1CCOCC1)C1CCC(=O)N1Cc1ccc(F)cc1 (configuration not stated),0.194
12,N#CCCn1cc(C(CC(=O)c2ccccc2)C(=O)O)c2ccccc21 (configuration not stated),-0.0596
13,S=C(NN=C(C1CC1)C1CC1)Nc1ccccc1,4.43 (active)
14,CC1(C(=O)N2CC3(CC(c4ccccc4)=NO3)C[C@H]2C(=O)NCC(N)=O)CC1 (some centres not stated),-0.0396
15,Cc1ccc2nc(NC(=O)c3ccc(NS(=O)(=O)c4cccs4)cc3)sc2c1,0.062
16,Cc1nn(CCc2n[nH]c(=S)n2C2CCCCC2)c(C)c1Br,-0.451
17,CCc1ccc(OCC(=O)N/N=C/c2cc([N+](=O)[O-])ccc2N2CCOCC2)cc1,0.198
18,S=c1[nH]nc(-c2ccco2)n1/N=C/c1ccc(Br)s1,4.39 (active)
19,COc1ccc(OCCCN2CCCCCC2)cc1,8.02 (active)
20,O=C(c1ccco1)N1CCCC(c2ccccc2)C1 (configuration not stated),-0.388
21,Cn1nc(C(F)(F)F)c2cc(NC(=O)OCC(C)(C)C)sc21,-1.03
22,C/C(=N/NC(=O)Cc1cccc2ccccc12)c1cccs1,-0.221

row,Compound,z-score
1,CCNC(=S)N(Cc1ccco1)Cc1cc2cc3c(cc2[nH]c1=O)OCCO3,0.158
2,O=C(Nc1ccc(C(=O)N2CCCCC2)cc1)c1ccc(Br)cc1,1.09
3,CCc1ccc(NC(=O)CCn2ccnc2C)cc1,0.306
4,Cc1ccc(C)c(NC(=S)N2CCC(c3nc4ccccc4s3)CC2)c1,0.656
5,O=C(CN1CCN(C(c2ccccc2)c2ccccc2)CC1)N1CCOCC1,-0.28
6,COc1cc(C)c(S(=O)(=O)N2CCOCC2)cc1C(C)C,0.397
7,C=CCNC(=S)Nc1ccc(Br)cc1F,-0.377
8,O=C(N/N=C(/CC(=O)c1cccs1)C(F)(F)F)c1ccc(O)cc1,-0.828
9,CCOC(=O)C(C)On1c(-c2cccc(Cl)c2)nc2ccc([N+](=O)[O-])cc21 (configuration not stated),0.66
10,Cc1ccccc1NC(=S)/C(=C(\[O-])c1ccc(C)c([N+](=O)[O-])c1)[n+]1ccccc1,0.013
11,Cc1ccc([N+](=O)[O-])cc1NC(=S)NC(=O)CC(C)(C)C,0.834
12,CC(C)c1onc(C(=O)N2CCCCC2C)c1[N+](=O)[O-] (configuration not stated),-0.0403
13,Cc1cc(Cl)ccc1OCCCC(=O)NCC1CCCO1 (configuration not stated),-0.79
14,O=C(Nc1ccc2oc(-c3cccnc3)nc2c1)c1ccco1,-0.851
15,CN1C(=O)c2ccccc2C(C(=O)NCC2CCCO2)C1c1c[nH]c2ccccc12 (configuration not stated),-1.14
16,CCOc1ccc2c(c1)C(C)=CC(C)(C)N2C(=O)Nc1ccccc1F,-0.0976
17,c1cn(C23CC4CC(CC(C4)C2)C3)cn1,4.17 (active)
18,O=C(Nc1cccc(Cl)c1)Nc1cccc(Cl)c1,0.0262
19,Cc1ccc(C)c(Cn2nnc3c(=O)[nH]c(C4CCCN(C(=O)C5CCCCC5)C4)nc32)c1 (configuration not stated),-0.651
